# Measurements taken from article PMC7862700, “An all-to-all approach to the identification of sequence-specific readers for epigenetic DNA modifications on cytosine”.
# Key:
# Assay in all cases: DAPPL (digital affinity profiling via proximity ligation, sequencing); 10 mM Tris-HCl pH 7.5, 50 mM NaCl, 1 mM DTT, 4% glycerol, room temperature, 30 min; GST-TFs on glutathione beads, 16-mer random dsDNA library, 0.1% formaldehyde crosslink after washing; high values mean tight binding
# Details in all cases: protein: recombinant; tags: N-terminal GST; dsDNA, one strand shown
# ERF = target: T1, ERF (Homo sapiens, UniProt P50548 1-548)
# T1 sequence: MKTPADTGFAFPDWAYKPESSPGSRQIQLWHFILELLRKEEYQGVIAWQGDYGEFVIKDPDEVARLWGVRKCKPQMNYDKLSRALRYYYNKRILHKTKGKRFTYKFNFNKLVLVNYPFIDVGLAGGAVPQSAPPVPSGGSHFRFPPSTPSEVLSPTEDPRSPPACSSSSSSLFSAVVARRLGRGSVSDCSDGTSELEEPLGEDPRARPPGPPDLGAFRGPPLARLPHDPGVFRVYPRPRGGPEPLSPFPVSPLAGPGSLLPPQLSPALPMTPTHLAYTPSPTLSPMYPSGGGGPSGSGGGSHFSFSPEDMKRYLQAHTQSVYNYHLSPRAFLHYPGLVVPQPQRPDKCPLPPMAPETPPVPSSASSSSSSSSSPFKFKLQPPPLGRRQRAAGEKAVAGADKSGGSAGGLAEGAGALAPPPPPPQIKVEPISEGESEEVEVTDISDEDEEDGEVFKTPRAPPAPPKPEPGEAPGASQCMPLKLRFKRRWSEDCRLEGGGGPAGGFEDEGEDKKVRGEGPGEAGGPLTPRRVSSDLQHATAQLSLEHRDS
# Summary of the method: (§1)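 After expression in yeast as GST fusions, human transcription factors were bound to glutathione beads, DNA-barcoded and mixed with a tag-only sample. The pools were incubated with 200 nmole of a 16-mer random double-stranded DNA library in Tris/NaCl/DTT/glycerol buffer (30 min, room temperature), washed and crosslinked with 0.1% formaldehyde. Proximity ligation with BsaI/T4 ligase ran for 1 h at 37 °C, before PCR amplification and sequencing on an Illumina NextSeq500. Binding signal is a hexamer's read frequency for a factor divided by its frequency for the tag-only sample.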
# ETV3L = target: T2, ETV3L (Homo sapiens, UniProt Q6ZN32 1-361)
# T2 sequence: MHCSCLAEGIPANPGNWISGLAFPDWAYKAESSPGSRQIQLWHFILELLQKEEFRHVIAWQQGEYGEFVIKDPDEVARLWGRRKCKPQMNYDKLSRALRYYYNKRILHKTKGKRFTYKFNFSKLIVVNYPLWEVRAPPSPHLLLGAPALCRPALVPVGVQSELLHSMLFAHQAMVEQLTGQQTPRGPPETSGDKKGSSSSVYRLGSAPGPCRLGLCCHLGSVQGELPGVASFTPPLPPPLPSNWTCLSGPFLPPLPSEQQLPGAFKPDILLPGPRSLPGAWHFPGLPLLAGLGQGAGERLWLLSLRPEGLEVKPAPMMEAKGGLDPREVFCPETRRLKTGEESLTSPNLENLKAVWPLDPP
# Summary of the method: as §1
# ETS2 = target: T3, ETS2 (Homo sapiens, UniProt P15036 1-469)
# T3 sequence: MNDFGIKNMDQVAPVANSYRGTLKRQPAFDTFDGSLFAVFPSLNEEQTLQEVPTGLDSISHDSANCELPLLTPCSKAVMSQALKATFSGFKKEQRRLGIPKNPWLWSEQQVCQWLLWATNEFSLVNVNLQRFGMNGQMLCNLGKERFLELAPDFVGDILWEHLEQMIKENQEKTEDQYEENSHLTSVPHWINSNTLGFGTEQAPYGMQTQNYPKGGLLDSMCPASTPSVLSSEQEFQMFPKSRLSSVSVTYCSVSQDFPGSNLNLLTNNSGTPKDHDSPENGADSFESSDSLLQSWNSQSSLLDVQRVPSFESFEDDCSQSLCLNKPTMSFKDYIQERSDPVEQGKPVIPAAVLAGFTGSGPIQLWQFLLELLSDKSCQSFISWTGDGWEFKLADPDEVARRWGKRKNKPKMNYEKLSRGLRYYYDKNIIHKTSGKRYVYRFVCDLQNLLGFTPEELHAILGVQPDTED
# Summary of the method: as §1
# SPDEF = target: T4, SPDEF (Homo sapiens, UniProt O95238 1-335)
# T4 sequence: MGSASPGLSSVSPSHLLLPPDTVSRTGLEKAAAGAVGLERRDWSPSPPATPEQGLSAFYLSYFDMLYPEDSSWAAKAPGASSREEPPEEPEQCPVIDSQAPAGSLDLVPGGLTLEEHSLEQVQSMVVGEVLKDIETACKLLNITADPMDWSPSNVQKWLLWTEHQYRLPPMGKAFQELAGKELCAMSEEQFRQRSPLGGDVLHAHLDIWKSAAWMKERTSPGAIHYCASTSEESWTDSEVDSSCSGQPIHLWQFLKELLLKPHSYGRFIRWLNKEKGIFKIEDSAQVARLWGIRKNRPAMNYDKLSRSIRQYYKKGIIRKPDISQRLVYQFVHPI
# Summary of the method: as §1
# ETV7 = target: T5, ETV7 (Homo sapiens, UniProt Q9Y603 1-341)
# T5 sequence: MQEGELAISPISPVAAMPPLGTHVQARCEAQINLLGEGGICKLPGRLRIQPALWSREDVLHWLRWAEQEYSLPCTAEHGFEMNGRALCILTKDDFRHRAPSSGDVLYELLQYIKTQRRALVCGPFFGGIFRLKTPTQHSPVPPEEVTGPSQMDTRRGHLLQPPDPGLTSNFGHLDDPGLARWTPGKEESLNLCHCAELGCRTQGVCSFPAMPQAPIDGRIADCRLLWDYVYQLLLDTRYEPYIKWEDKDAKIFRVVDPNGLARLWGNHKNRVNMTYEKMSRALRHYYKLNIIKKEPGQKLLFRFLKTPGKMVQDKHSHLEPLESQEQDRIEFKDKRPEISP
# Summary of the method: as §1
# ELF5 = target: T6, ELF5 (Homo sapiens, UniProt Q9UKW6-2 1-255)
# T6 sequence: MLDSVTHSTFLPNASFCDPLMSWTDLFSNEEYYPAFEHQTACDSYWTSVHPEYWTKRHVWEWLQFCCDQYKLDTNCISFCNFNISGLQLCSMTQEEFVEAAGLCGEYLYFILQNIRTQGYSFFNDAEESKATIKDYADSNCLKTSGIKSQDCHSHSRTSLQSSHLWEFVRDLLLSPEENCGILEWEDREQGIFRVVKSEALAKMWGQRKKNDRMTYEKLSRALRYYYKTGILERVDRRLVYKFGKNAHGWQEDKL
# Summary of the method: as §1
# ETV3 = target: T7, ETV3 (Homo sapiens, UniProt P41162-2 1-143)
# T7 sequence: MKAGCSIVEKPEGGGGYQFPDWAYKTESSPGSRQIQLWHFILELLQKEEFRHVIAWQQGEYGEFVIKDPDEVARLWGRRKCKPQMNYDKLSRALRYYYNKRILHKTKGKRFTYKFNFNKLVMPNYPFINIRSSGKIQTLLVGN
# Summary of the method: as §1
# ETV6 = ETV6 (Homo sapiens, UniProt P41212 1-452)
# Chain of ETV6 (P41212 whole entry): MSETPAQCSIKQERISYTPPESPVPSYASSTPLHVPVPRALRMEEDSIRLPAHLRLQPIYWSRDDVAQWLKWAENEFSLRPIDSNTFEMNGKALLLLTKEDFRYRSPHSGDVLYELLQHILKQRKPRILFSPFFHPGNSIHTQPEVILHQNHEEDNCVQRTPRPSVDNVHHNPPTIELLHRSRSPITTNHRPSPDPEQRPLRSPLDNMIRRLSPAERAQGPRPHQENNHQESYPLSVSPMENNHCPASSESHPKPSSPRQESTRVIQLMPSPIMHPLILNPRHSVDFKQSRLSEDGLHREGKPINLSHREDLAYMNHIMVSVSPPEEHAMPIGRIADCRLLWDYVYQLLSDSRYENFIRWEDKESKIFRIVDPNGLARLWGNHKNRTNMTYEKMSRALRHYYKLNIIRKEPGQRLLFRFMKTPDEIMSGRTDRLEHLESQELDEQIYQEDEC
# Summary of the method: as §1
Sequence,binding signal (ERF),binding signal (ETV3L),binding signal (ETS2),binding signal (SPDEF),binding signal (ETV7),binding signal (ELF5),binding signal (ETV3),binding signal (ETV6)
AATGTA,"1.14 fold enrichment (6-mer frequency, TF over GST control)","1.1 fold enrichment (6-mer frequency, TF over GST control)","1.25 fold enrichment (6-mer frequency, TF over GST control)","1.2 fold enrichment (6-mer frequency, TF over GST control)","1.15 fold enrichment (6-mer frequency, TF over GST control)","1.21 fold enrichment (6-mer frequency, TF over GST control)","1.17 fold enrichment (6-mer frequency, TF over GST control)","1.15 fold enrichment (6-mer frequency, TF over GST control)"
TAATTG,"1.35 fold enrichment (6-mer frequency, TF over GST control)","1.37 fold enrichment (6-mer frequency, TF over GST control)","1.42 fold enrichment (6-mer frequency, TF over GST control)","1.22 fold enrichment (6-mer frequency, TF over GST control)","1.44 fold enrichment (6-mer frequency, TF over GST control)","1.37 fold enrichment (6-mer frequency, TF over GST control)","1.34 fold enrichment (6-mer frequency, TF over GST control)","1.42 fold enrichment (6-mer frequency, TF over GST control)"
TATCGA,"1.38 fold enrichment (6-mer frequency, TF over GST control)","1.41 fold enrichment (6-mer frequency, TF over GST control)","1.44 fold enrichment (6-mer frequency, TF over GST control)","1.34 fold enrichment (6-mer frequency, TF over GST control)","1.32 fold enrichment (6-mer frequency, TF over GST control)","1.18 fold enrichment (6-mer frequency, TF over GST control)","1.25 fold enrichment (6-mer frequency, TF over GST control)","1.35 fold enrichment (6-mer frequency, TF over GST control)"
TTAGGG,"1.21 fold enrichment (6-mer frequency, TF over GST control)","1.14 fold enrichment (6-mer frequency, TF over GST control)","1.08 fold enrichment (6-mer frequency, TF over GST control)","1.18 fold enrichment (6-mer frequency, TF over GST control)","1.06 fold enrichment (6-mer frequency, TF over GST control)","1.11 fold enrichment (6-mer frequency, TF over GST control)","1.11 fold enrichment (6-mer frequency, TF over GST control)","1.08 fold enrichment (6-mer frequency, TF over GST control)"
TCTTTC,"1.33 fold enrichment (6-mer frequency, TF over GST control)","1.39 fold enrichment (6-mer frequency, TF over GST control)","1.43 fold enrichment (6-mer frequency, TF over GST control)","1.44 fold enrichment (6-mer frequency, TF over GST control)","1.27 fold enrichment (6-mer frequency, TF over GST control)","1.48 fold enrichment (6-mer frequency, TF over GST control)","1.44 fold enrichment (6-mer frequency, TF over GST control)","1.38 fold enrichment (6-mer frequency, TF over GST control)"
TCAAAA,"1.12 fold enrichment (6-mer frequency, TF over GST control)","1.18 fold enrichment (6-mer frequency, TF over GST control)","1.15 fold enrichment (6-mer frequency, TF over GST control)","1.06 fold enrichment (6-mer frequency, TF over GST control)","1.22 fold enrichment (6-mer frequency, TF over GST control)","1.11 fold enrichment (6-mer frequency, TF over GST control)","1.15 fold enrichment (6-mer frequency, TF over GST control)","1.24 fold enrichment (6-mer frequency, TF over GST control)"
ATGAAC,"1.26 fold enrichment (6-mer frequency, TF over GST control)","1.28 fold enrichment (6-mer frequency, TF over GST control)","1.29 fold enrichment (6-mer frequency, TF over GST control)","1.18 fold enrichment (6-mer frequency, TF over GST control)","1.2 fold enrichment (6-mer frequency, TF over GST control)","1.29 fold enrichment (6-mer frequency, TF over GST control)","1.28 fold enrichment (6-mer frequency, TF over GST control)","1.24 fold enrichment (6-mer frequency, TF over GST control)"
ACCTTA,"1.29 fold enrichment (6-mer frequency, TF over GST control)","1.19 fold enrichment (6-mer frequency, TF over GST control)","1.16 fold enrichment (6-mer frequency, TF over GST control)","1.3 fold enrichment (6-mer frequency, TF over GST control)","1.21 fold enrichment (6-mer frequency, TF over GST control)","1.26 fold enrichment (6-mer frequency, TF over GST control)","1.17 fold enrichment (6-mer frequency, TF over GST control)","1.21 fold enrichment (6-mer frequency, TF over GST control)"
